The whole screen tested about 53,000 sequences, of which about 3,700 (7%) were called active.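 How the source made its calls: active means gene knockdowns whose robust z-score for IL-1 alpha signal is at least 2 or at most -2, so actives lie on both sides; inactive means the rest.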 This excerpt belongs to a sample that is enriched for actives.

The nature of the assay: Components of the Cytosolic LPS Sensing Pathway: Gene Identification via Genome-wide siRNA Screen.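 Further: robust z of the log signal after scaling to non-targeting control siRNA wells of the plate.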 To be noted: RAW264.7 macrophages, IL-1a HTRF, actives lie on both sides, screened at 100 nM (by protocol), cells primed 5 h with Pam3CSK4 first. In a few lines: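 Cells (RAW264.7, 1×10^4 per well) were transfected with siRNA at 100 nM and cultured 48h at 37 degrees C. Pam3CSK4 was added for 5 hours; LipidA transfection followed for 24 hour. IL-1a was then measured by HTRF.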
For orientation: TR-FRET usually uses a lanthanide donor and a delayed reading to cut background.
In the case of GGAGACACAUAGGUGUAAATT against H2-T23, the z-score is 0.458 (inactive). CCCAGCUAGACAGUCUUUCTT against Il11: the z-score is 2.58 (active). Then GGCAAUGGCACUGAAGUCATT against Olfr994, with -0.0376 (inactive). Then GGUCCUCUAAAGAAUAAAGTT against Cela3b, with 0.541 (inactive); and GGAAGAGGACAACCAGCUCTT against Cd82, with 0.59 (inactive); and GAUGGACAGAAAUCAGGAGTT against Arap1, with 0.208 (inactive). The same measure for GGAUGACUGUAUCUGUACUTT against Ttc3: 0.0197 (inactive); for GGGAACUGCACAAUACAAATT against Ccdc122: 1.91 (inactive); for CGUACAACACGGAAACCUATT against Paqr5: -0.448 (inactive). Consider GGCCCAGAAGGUUAUCAUCTT against Ptf1a, for which the z-score is 0.606 (inactive). In the case of “GCCUGACAUUGGGACAAAGTT against Trim34a”, the z-score is 0.179 (inactive).

For CCAGUUUGGUAAUCAUGAATT against Cyb561d2, the z-score is -0.244 (inactive). The same measure for CCUCAAUUGCAUGUGACCUTT against Itgb1bp1: -2.32 (active). Then CCUUUUAGGGAAAUUUGCATT against Mcm9, with 0.651 (inactive); and CGACAACGACAUCAUGGAATT against Sfrp2, with 1.52 (inactive); and GGACUUCACCAUCCACGAATT against Pgap2, with 0.622 (inactive). On to GCCUAUCAGAAGCUGUUAATT against Eif2ak2, for which the z-score is 3.59 (active). Then GGCCAGGAAAGAUACAGGATT against Rab3c, with 0.486 (inactive). Then GCCGCUACUCUCCUCAAAATT against Card19, with -0.329 (inactive); and CCCAUGCUAUCAAUCAUUUTT against Olfr308, with 2.51 (active); and GGAGAUAAAUCCUUUGCAUTT against Zfp119a, with 1.74 (inactive).

Regarding GGCUCAACCAAGAAAGGCUTT against 4930591A17Rik, the z-score is -1.28 (inactive).

With GGCAGUACAACUGGUCUACTT against 0610040J01Rik, the z-score was 2.21 (active). Then GCAGCUUGAGUUCUCGAAUTT against BC049715, with 0.971 (inactive); and GGCAUUGGCAUUUUUAUAGTT against 9530056K15Rik, with -0.879 (inactive). The same measure for GGAUGUACAAUAAUUGGGATT against Pramel39: 1.45 (inactive); for GGAUUCUGAAAUCAGUGCUTT against Capn8: 1.52 (inactive). The same measure for GCCAACAGAAAUAAGCCUUTT against Sorcs1: 0.221 (inactive); for “UGAGGAGAGUUUCCGAGUGTT against H2-Q6”: -0.0985 (inactive); for CCUUAAUCGCAUCAAAUUATT against Slc1a3: 2.35 (active). In the case of GGUGUGUGGUUUUUAAUAATT against Abhd3, the z-score is -0.692 (inactive). The same measure for CGCAGAACCCUGGUUUCUATT against Trappc11: -0.232 (inactive). On to GGCUAGGUAAUCACUGGGUTT against Fate1, for which the z-score was 0.987 (inactive).

Turning to GGUGAUAAAGCUAUGUAUUTT against Ccn2, the z-score was 0.147 (inactive). Then GGAUGGAUGUUUGCAUAAATT against Msx2, with 5.06 (active); and CCAAAGUCUGUUAAUGGGUTT against 4921517D22Rik, with 0.401 (inactive). As for GGAUAAAGAAGGUAUUCUUTT against Mccc1, the z-score is -0.891 (inactive).

Turning to GGAUACGCUUGUCCCACCATT against Mdm1, the z-score was -0.649 (inactive). Then CGUGUGAAGAAAAUUGAUGTT against Mmp27, with 0.568 (inactive); and GCCCUCUUAUCUGAAUAAUTT against Stk17b, with 2.19 (active). Then GGCCAAAUGACUGAGAUUGTT against Rcan3, with 1.35 (inactive); and GGAGCUCAAACAGGAGAACTT against Lhfpl4, with 0.383 (inactive); and GGACAAGAUGAUCUGCCUATT against Lrrc8a, with 0.722 (inactive).

Take GGAUCUGAGCCUUAACAAGTT against Lpcat3: the z-score is 2.92 (active). As to GGCCAGCAGACUAUUUAUUTT against Derl1, the z-score is 0.304 (inactive). Then CCCAUUCUGUAUAUAGUGCTT against Adam6a, with -0.0363 (inactive); and GGUCUAGAGCAAUUCCAUATT against Olfr656, with 1.51 (inactive). Then GGAAGAUAUUGCUGUUGGATT against Mbd4, with 0.823 (inactive). Then CCUAUCUCUUAGCAAAGAUTT against 2010003K11Rik, with 2.87 (active); and GGAAAAAGAUAGAACCAGATT against Larp1b, with -0.177 (inactive); and CCAUCUUGACACCCAAACUTT against Olfr170, with -3.09 (active).

In the case of GGAUAAUGAUGUGAAAGGCTT against Mrps30, the z-score was 0.984 (inactive). Then GCAACGUGUCUUUUCAAACTT against P2ry10b, with -0.223 (inactive); and GGAGCAUCUCCUCAUGGAUTT against Actl11, with 2.08 (active). Then “GCCCAAGGAGGCAUUGAUATT against Fbxo8”, with -0.653 (inactive); and CGAAACACCAGAUGUAUUCTT against Gck, with -0.551 (inactive); and GGUUGAUGAUAGCUCUGAATT against Opn1mw, with -0.22 (inactive).

GGCAGCACCAUCGUCUAAUTT against 4930432E11Rik: the z-score is 0.622 (inactive). Then CCCGCUUGUUCUGAUGAUATT against 2310039H08Rik, with -2.26 (active); and GGUAUAGCGGUGCAUGUCATT against Bmp8a, with -0.823 (inactive).

GGGCCUCUUCCUUAAGCAUTT against Snx8: the z-score was -0.382 (inactive). Then CCUCUCUACAUCCACUACUTT against Pogz, with 3 (active). For CCUUAUGAAUCCCGAGUACTT against Bmp6, the z-score is -0.0506 (inactive).

Regarding GCCUUCCUCCGUUAAUCCATT against Kank2, the z-score is 0.844 (inactive). Turning to GCUGUCUCUACGUUGGAGATT against Adamts2, the z-score was 0.145 (inactive). As for GCCAGUCAGAUGUACAGUCTT against Pbx1, the z-score was 3.28 (active). Then GCAAAACACACUGAUGGUGTT against Stx16, with 0.835 (inactive). Then GGUCUCCCUUCAGUAUGAGTT against Cela3b, with -0.602 (inactive).
